CYP2C19 activ: activators of human cytochrome P450 2C19; recombinant CYP2C19, luciferin-H EGE luminescence; stronger effect = higher value; 0 = fully inhibited enzyme, 1 = untreated enzyme; activation factor at 5 µM; P33261; 96,000 tested, under 10 active;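 active = activation factor of at least 2 at 5 µM in the primary screen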;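 also: 0 = wells with 2.5 mM tranylcypromine and 1 = vehicle-only wells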
Target sequence (P33261 whole entry, looked up): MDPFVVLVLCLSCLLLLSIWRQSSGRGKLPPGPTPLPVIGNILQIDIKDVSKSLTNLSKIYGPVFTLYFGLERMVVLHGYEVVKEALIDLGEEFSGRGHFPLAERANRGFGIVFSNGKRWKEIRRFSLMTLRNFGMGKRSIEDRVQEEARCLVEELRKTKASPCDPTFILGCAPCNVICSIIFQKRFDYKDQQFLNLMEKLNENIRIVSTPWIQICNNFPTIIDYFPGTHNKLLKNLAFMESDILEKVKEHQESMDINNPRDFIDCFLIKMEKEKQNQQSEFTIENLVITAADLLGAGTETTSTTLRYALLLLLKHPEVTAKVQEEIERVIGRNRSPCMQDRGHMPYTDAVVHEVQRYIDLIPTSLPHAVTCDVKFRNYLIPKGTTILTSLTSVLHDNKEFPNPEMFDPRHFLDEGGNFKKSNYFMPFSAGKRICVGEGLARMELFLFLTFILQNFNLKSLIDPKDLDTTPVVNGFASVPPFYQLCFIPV
Cav32 inh: human Cav3.2 channel inhibition, primary screen; Cav3.2-expressing cells, Fluo-4 calcium fluorescence FDSS; stronger effect = lower value; B-score at 10 µM; O95180; AID 449739; actives 4% (n = 100,000);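 active = single-dose well whose peak fluorescence ratio is a statistical outlier from its plate by either plate-standardised score or position-corrected B-score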
CYP2C9 inh: human CYP2C9 inhibition. P11712. CYP2C9 Supersomes, luciferin-H conversion, luminescence. inhibition, % at 5 µM. actives 20% (n = 96,000);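 active = blocking of liver enzyme CYP2C9 beyond about 50% at 5 µM, limit read from the data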
CYP2C19 inh: blocks human cytochrome P450 2C19; AID 778; P33261; inhibition, % at 5 µM; CYP2C19 Supersomes, luciferin-H EGE luminescence, 30 min; actives 21% (n = 96,000);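 active = CYP2C19 inhibition above a set limit at 5 µM in the primary screen, cut at about 50% in these data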;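 also: plate controls were negative control wells for no effect and 2.5 mM tranylcypromine positive control for full effect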
CYP2C9 activ: increases human cytochrome P450 2C9 activity. P11712. recombinant CYP2C9, luciferin-H conversion, luminescence; stronger effect = higher value; factor 1 = untreated enzyme, 0 = blocked. activation factor at 5 µM. actives 1.4% (n = 96,000). AID 1024;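 active = activation factor of 2 or more for CYP2C9 at a 5 µM dose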;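 also: 0 = sulfaphenazole-blocked wells and 1 = vehicle-only wells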
* marks the source's active call; other numbers are inactive results; / = not tested or not shown. Shown are actives, neighbours in structure and some others; about 27% of the full set was active somewhere.

SMILES	CYP2C19 activ	Cav32 inh	CYP2C9 inh	CYP2C19 inh	CYP2C9 activ
CC(C)CNS(=O)(=O)c1ccc(C(=O)Nc2ccc3c(c2)OCCO3)cc1	1.1	-1.04	9.6	-11.1	0.9
CCOC(=O)c1c(NC(=O)CN2CCOCC2)sc2c1CC(C)(C)OC2	0.5	-0.614	73.7*	49.6	0.3
COc1ccc(-n2c(Cc3cccn3C)nnc2SCC(=O)Nc2ccc(F)cc2F)cc1	0.7	-8.44*	55.3*	27.1	0.4
O=C1CC(c2ccccc2)CC(O)=C1C=NC1CCCCC1 (centres undefined)	1	/	-6.7	-2.0	1.1
CCOC(=O)N1CCN(C(=O)c2csc3c2CCCCC3)CC1	0.4	0.44	76.5*	55.1*	0.2
Cc1noc(C)c1Cc1ccc(O)cc1	0.8	0.761	31.0	22.8	0.7
CC(C)N(Cc1nc(-c2ccccc2)no1)C(=O)CSc1ccccc1	0.1	-4.24*	79.2*	91.6*	0.2
Cc1ccc(Cn2nnc3c(=O)n(Cc4cccc(C)c4)cnc32)cc1	0.7	-3.07	-106.5	33.5	2.1*
O=C(CCSc1nc(-c2ccco2)cc(C(F)(F)F)n1)N1CCN(c2ccccn2)CC1	0.1	-5.5*	86.4*	85.8*	0.1
CCOC(=O)C1=C(c2ccccc2)OC(N)=C(C#N)C1C1CCCCC1 (centres undefined)	0.8	0.0628	37.0	18.4	0.6
COCCNC(=O)c1ccc(CS(=O)(=O)c2ccc(C)cc2)o1	1.1	0.869	-30.0	-13.5	1.3
Cc1nnc(SCC(=O)Nc2sc3c(c2C(N)=O)CCCC3)[nH]c1=O	1	0.286	68.8*	1.4	0.3
COc1ccc(CSCC(=O)N/N=C/c2ccc(OCC(=O)NCc3ccco3)cc2)cc1	0.4	0.971	69.6*	58.1*	0.3
O=C(CSCc1nc2ccccc2[nH]1)N1CCN(c2cccc(Cl)c2)CC1	0.8	-3.54*	35.5	17.5	0.6
COc1ccc(OCC(=O)NC(=S)Nc2ccc(N3CCOCC3)c(Cl)c2)cc1	1	-1.31	32.1	-2.5	0.7
O=c1c(-c2ccc3c(c2)OCCO3)coc2cc(O)cc(O)c12	0.9	0.069	-140.7	12.2	2.4*
C/C(=N\NC(=O)c1cccc(Br)c1)c1cccc(NC(=O)c2ccc(C)o2)c1	1.1	-2.11	2.7	-12.0	1
COc1ccc(C(C(=O)NC2CCCCC2)N(CC2CCCO2)C(=O)CNC(=O)c2ccco2)cc1 (centres undefined)	1	-0.897	-12.4	3.2	1.1
O=[N+]([O-])c1ccc(N2CCN(S(=O)(=O)c3ccccc3)CC2)cc1NCCN1CCOCC1	0.5	1.37	70.1*	54.8*	0.3
Cc1ccc(S(=O)(=O)NC(=NCC(=O)O)c2ccc(F)cc2)cc1	1.1	0.772	-4.8	-14.6	1
CCCCn1c(=NC(=O)c2cccnc2)c(C(=O)OCC)cc2c(=O)n3ccccc3nc21	1.1	1.54	7.0	-6.9	0.9
CCn1c(=O)n(CC)c2cc(S(=O)(=O)N3CCC(c4ccccc4)CC3)ccc21	0.7	-1.13	68.2*	32.8	0.3
COc1ccc(CCNC(=O)c2c(O)c3c([nH]c2=O)CCCC3)cc1	0.8	0.839	38.1	19.4	0.6
O=C1NC(=S)SC1=C1CCCCCC1	0.9	-2.94	19.6	13.2	0.8
CCC(C)NC(=O)Cn1c(=O)n(CCCCC(=O)NCc2ccco2)c(=O)c2ccccc21 (centres undefined)	0.8	/	26.7	21.3	0.7
SMILES	CYP2C19 activ	Cav32 inh	CYP2C9 inh	CYP2C19 inh	CYP2C9 activ
CC12CCC(C(=O)NCc3ccc4c(c3)OCO4)(C(=O)C1=O)C2(C)C (centres undefined)	0.4	0.394	30.2	56.4*	0.7
OC(CNc1nc2ccccc2s1)c1ccccc1 (centres undefined)	0.1	-0.696	69.5*	94.6*	0.3
O=C(Cn1nc(Cl)nc1Cl)c1cc2ccccc2oc1=O	0.9	1.97	61.8*	12.8	0.4
CCOc1ccc(C2N(c3ccc(OC)cc3)C(=O)C3CCCN32)cc1OC (centres undefined)	0.8	0.0626	37.2	22.5	0.6
Cc1cc(OCC[N+]2(C)CCCCC2)nc2ccccc12	1	0.55	1.2	4.5	1
CC(C)CC(/C(O)=C(\C#N)c1nc2ccccc2[nH]1)N1C(=O)c2ccccc2C1=O (centres undefined)	0	-6.58*	94.7*	96.2*	0.1
COc1ccc2c(c1)C1C=CCC1C(c1cc3c(cc1Br)OCO3)N2 (centres undefined)	0.3	0.275	75.3*	70.1*	0.2
CC[N+](C)(C)c1cccc(O)c1	/	-0.659	/	/	/
COc1ccc2cc(S(=O)(=O)N3CCOCC3)ccc2c1	0.2	-0.127	13.7	79.3*	0.9
Cc1ccc(NC(=O)Cn2c(=O)n(CCCCC(=O)NCc3ccco3)c(=O)c3ccccc32)cc1	0.5	/	82.4*	45.7	0.2
COC(=O)Cn1nc(-c2ccccc2)c2ccccc21	/	-0.326	/	/	/
O=C(Nc1ccc(-c2noc(-c3cccs3)n2)cc1)c1cccnc1	/	0.345	/	/	/
CCOC(=O)c1cn(CC)c2ccc(Br)cc2c1=O	0.9	0.253	-95.7	5.6	2*
Cc1cc(-c2nnc(SCC(=O)N3C(C)CCCC3C)o2)no1 (centres undefined)	0.4	-0.395	30.5	56.0*	0.7
Cc1ccc(C(=O)Nc2oc(-c3ccccc3)cc2C#N)cc1	0.9	0.00669	2.3	13.1	1
O=C(CSCc1ccc(F)cc1)N1CCN(c2ccc(F)cc2)CC1	0.7	-1.51	17.7	33.1	0.8
COc1ccc(CN2C(=O)c3cccnc3C2Nc2ccc(C)cc2)cc1 (centres undefined)	0.4	-1.35	62.7*	63.4*	0.4
C/C(=C\C(=O)c1ccccc1)NNc1nc2ccccc2s1	0.4	-2.98	42.1	60.8*	0.6
CN(Cc1ccccc1)C(=O)CCCn1c(=O)[nH]c2cc(Cl)ccc2c1=O	0.2	-0.0221	-0.2	81.9*	1
Cc1nc(Nc2ccc(F)cc2)[nH]c(=O)c1CCC(C)C	/	-5.55*	/	/	/
COC(=O)c1cc(OC)c(OC)cc1NC(=O)Cc1ccccc1[N+](=O)[O-]	0.8	-0.0726	-1.0	19.9	1
CCN(CC)S(=O)(=O)c1cccc(-c2nnc(SCc3nnc(-c4ccccc4)o3)n2C)c1	0.1	1.9	54.8*	88.0*	0.5
CCOC(=O)C1=C(C)OC(N)=C(C#N)C1c1ccsc1 (centres undefined)	0.4	-0.269	21.2	62.8*	0.8
Cc1ccc(C)c(NC(=O)CCn2nc(C)cc2C)c1	0.9	/	-15.9	11.2	1.2
Cc1cc(C)cc(NC(=O)CSc2nc3c(c(=O)n2C)SC(C)C3)c1 (centres undefined)	1	-0.0322	18.5	0.8	0.8
SMILES	CYP2C19 activ	Cav32 inh	CYP2C9 inh	CYP2C19 inh	CYP2C9 activ
O=C1C2C3C=CC(C4CC34)C2C(=O)N1/N=C/c1ccc(-c2ccc(F)cc2[N+](=O)[O-])o1 (centres undefined)	1	1.13	-2.7	2.0	1
CCOC(=O)CSc1cc(C)nc(NC(C)=O)n1	1	-0.206	-1.1	2.9	1
Cc1ccc(S(=O)(=O)N2CCN(S(=O)(=O)c3ccc(C)cc3)C2c2ccccc2)cc1	0.2	-4.16	-42.0	79.0*	1.4
CCN(CC)C(=O)Nc1c(C)n(C)n(-c2ccccc2)c1=O	/	1.21	/	/	/
COc1ccc(NC(=O)c2c(Cl)n(C)c3ccccc23)cc1	0.9	-2.14	-125.8	13.1	2.3*
CSCCC(NC(=O)c1c(C)oc2c1CCCC2)C(=O)O (centres undefined)	1.2	1.36	-8.0	-17.3	1.1

Source: PubChem
